What was measured:
Assay in all cases: DAPPL (digital affinity profiling via proximity ligation, sequencing); 10 mM Tris-HCl pH 7.5, 50 mM NaCl, 1 mM DTT, 4% glycerol, room temperature, 30 min; GST-TFs on glutathione beads, 16-mer random dsDNA library, 0.1% formaldehyde crosslink after washing; high values mean tight binding
FLI1 = target: T1, FLI1 (Homo sapiens, UniProt Q01543 1-452); conditions: protein: recombinant; tags: N-terminal GST; dsDNA, one strand shown
T1 sequence: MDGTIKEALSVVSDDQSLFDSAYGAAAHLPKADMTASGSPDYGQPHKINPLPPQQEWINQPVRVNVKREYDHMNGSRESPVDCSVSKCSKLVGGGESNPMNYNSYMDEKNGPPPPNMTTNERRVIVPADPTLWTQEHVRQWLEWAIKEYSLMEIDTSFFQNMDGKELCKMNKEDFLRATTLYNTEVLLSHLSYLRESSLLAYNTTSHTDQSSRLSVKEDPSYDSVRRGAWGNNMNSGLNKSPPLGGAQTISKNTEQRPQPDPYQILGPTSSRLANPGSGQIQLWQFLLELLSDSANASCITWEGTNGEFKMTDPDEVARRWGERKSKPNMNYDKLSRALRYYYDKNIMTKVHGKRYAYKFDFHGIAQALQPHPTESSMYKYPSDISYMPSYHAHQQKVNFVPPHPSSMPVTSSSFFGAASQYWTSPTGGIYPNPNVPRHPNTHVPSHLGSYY
Procedure, shortened: (§1)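 Human transcription factors were made in yeast as GST fusions, captured on glutathione beads and barcoded with DNA. With a tag-only sample included, the pool was incubated with 200 nmole of a random double-stranded 16-mer DNA library in Tris/NaCl/DTT/glycerol buffer at room temperature for 30 min, then crosslinked with 0.1% formaldehyde after washing, ligated by proximity, amplified and sequenced. For binding signal, each hexamer's read frequency for a factor is divided by its frequency for the tag-only sample.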

ELK1 = target: T2, ELK1 (Homo sapiens, UniProt P19419 1-428); conditions: protein: recombinant; tags: N-terminal GST; dsDNA, one strand shown
T2 sequence: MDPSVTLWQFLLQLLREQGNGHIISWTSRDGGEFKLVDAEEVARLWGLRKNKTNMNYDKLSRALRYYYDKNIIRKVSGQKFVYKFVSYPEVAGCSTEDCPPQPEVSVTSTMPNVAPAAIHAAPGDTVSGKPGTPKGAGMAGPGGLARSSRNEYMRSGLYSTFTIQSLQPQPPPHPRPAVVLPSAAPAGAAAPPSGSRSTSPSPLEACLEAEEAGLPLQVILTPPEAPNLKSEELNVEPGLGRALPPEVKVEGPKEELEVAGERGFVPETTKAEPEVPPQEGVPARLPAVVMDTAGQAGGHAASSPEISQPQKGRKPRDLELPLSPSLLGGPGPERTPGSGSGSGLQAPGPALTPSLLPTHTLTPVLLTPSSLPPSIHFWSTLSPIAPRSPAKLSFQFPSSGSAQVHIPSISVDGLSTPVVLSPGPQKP
Procedure, shortened: as §1

GABPA = target: T3, GABPA (Homo sapiens, UniProt Q06546 1-454); conditions: protein: recombinant; tags: N-terminal GST; dsDNA, one strand shown
T3 sequence: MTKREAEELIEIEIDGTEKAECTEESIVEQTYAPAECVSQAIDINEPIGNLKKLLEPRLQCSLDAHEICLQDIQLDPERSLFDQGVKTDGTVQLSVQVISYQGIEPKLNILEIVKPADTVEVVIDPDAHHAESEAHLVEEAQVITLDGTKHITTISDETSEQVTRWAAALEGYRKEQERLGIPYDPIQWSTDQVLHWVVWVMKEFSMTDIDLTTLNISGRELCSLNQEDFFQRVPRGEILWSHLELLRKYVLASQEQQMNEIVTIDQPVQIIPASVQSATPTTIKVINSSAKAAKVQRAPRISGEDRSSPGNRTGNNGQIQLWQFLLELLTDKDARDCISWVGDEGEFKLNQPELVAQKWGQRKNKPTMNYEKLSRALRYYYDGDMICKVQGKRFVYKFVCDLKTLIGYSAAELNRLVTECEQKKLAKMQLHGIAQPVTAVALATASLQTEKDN
Procedure, shortened: as §1

ELF1 = ELF1 (Homo sapiens, UniProt P32519 1-619); conditions: protein: recombinant; tags: N-terminal GST; dsDNA, one strand shown
Sequence of ELF1 (P32519 whole entry): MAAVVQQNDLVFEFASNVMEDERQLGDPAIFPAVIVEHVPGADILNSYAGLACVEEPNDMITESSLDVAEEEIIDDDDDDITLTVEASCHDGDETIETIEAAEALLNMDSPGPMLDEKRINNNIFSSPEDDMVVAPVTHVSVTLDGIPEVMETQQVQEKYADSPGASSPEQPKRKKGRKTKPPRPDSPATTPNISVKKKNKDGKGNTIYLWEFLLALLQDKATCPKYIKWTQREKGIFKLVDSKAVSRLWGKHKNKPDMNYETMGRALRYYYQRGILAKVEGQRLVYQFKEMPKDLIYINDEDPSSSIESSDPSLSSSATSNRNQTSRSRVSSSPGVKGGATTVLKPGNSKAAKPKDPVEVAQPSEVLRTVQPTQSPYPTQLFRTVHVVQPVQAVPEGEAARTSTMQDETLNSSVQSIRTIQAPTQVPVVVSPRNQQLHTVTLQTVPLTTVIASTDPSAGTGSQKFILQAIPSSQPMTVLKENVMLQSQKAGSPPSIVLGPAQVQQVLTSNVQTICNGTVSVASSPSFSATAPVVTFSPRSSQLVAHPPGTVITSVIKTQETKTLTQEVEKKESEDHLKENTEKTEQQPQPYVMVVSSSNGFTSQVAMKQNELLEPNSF
Procedure, shortened: as §1

EHF = target: T4, EHF (Homo sapiens, UniProt Q9NZC4 1-300); conditions: protein: recombinant; tags: N-terminal GST; dsDNA, one strand shown
T4 sequence: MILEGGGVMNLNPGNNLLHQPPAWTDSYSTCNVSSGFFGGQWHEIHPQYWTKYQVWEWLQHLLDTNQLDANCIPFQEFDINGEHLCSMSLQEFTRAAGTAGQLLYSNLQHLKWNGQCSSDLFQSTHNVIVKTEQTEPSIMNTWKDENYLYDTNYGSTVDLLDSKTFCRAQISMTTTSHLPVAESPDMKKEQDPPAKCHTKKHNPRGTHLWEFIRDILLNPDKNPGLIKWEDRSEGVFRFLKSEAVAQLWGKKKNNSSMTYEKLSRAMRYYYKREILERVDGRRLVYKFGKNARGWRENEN
Procedure, shortened: as §1

SPI1 = SPI1 (Homo sapiens, UniProt P17947 1-270); conditions: protein: recombinant; tags: N-terminal GST; dsDNA, one strand shown
Procedure, shortened: as §1

SPIB = SPIB (Homo sapiens, UniProt Q01892 1-262); conditions: protein: recombinant; tags: N-terminal GST; dsDNA, one strand shown
Sequence of SPIB (Q01892 whole entry): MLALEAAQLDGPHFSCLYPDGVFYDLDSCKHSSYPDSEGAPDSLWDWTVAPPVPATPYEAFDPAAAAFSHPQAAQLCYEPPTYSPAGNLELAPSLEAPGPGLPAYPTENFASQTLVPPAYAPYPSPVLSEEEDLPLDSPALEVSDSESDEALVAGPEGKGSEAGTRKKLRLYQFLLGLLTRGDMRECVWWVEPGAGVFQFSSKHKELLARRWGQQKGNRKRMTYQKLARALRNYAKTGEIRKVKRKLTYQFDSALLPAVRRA
Procedure, shortened: as §1

ELK3 = target: T5, ELK3 (Homo sapiens, UniProt P41970 1-407); conditions: protein: recombinant; tags: N-terminal GST; dsDNA, one strand shown
T5 sequence: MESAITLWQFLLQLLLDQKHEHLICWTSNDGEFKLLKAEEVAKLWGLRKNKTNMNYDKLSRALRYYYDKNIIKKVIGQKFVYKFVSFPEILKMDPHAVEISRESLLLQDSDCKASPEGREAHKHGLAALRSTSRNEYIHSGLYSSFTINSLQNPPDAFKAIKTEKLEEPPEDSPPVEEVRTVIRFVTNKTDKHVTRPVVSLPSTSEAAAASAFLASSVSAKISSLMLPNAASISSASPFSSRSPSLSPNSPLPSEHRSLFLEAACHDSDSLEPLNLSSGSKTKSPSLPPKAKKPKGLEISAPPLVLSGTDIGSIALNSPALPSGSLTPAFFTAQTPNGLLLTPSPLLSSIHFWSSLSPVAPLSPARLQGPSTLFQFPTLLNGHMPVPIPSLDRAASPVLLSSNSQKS
Procedure, shortened: as §1

FEV = target: T6, FEV (Homo sapiens, UniProt Q99581 1-238); conditions: protein: recombinant; tags: N-terminal GST; dsDNA, one strand shown
T6 sequence: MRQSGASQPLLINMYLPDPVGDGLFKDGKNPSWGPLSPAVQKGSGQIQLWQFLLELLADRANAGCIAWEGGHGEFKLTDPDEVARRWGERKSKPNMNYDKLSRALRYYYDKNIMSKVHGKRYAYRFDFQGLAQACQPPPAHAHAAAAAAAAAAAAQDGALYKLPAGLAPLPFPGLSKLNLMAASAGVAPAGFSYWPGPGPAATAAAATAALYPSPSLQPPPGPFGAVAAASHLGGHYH
Procedure, shortened: as §1

ETV5 = ETV5 (Homo sapiens, UniProt P41161 1-510); conditions: protein: recombinant; tags: N-terminal GST; dsDNA, one strand shown
Sequence of ETV5 (P41161 whole entry): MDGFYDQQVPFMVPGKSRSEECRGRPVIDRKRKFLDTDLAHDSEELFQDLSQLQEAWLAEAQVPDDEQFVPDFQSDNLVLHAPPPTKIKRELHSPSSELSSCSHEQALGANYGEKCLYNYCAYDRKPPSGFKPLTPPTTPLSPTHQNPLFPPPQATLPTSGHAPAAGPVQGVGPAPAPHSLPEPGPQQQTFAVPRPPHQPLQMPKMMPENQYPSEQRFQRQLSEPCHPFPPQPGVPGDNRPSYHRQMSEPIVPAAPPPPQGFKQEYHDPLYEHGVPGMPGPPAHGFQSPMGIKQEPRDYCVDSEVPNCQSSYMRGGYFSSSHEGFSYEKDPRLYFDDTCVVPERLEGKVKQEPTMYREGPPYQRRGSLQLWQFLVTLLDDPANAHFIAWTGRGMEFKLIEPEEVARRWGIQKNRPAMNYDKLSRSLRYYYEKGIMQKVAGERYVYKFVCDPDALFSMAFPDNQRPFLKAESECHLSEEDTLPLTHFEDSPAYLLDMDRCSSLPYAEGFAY
Procedure, shortened: as §1

HSF1 = HSF1 (Homo sapiens, UniProt Q00613 1-529); conditions: protein: recombinant; tags: N-terminal GST; chain copies: 3; dsDNA, one strand shown
Sequence of HSF1 (Q00613 whole entry): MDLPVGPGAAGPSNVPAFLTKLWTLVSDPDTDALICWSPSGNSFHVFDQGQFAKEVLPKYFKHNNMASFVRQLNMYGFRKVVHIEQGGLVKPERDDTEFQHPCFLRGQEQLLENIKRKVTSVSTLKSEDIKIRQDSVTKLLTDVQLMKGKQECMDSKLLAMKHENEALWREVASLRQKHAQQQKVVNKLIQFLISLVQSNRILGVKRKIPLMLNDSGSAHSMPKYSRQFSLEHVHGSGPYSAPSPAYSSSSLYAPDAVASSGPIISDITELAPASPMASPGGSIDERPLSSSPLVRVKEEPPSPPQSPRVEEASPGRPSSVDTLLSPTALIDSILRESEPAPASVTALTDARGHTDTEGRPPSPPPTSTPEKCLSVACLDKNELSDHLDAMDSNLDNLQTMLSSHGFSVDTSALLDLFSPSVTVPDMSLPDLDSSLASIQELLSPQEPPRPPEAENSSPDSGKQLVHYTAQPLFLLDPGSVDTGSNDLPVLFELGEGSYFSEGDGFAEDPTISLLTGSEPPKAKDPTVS
Procedure, shortened: as §1

SPIC = target: T7, SPIC (Homo sapiens, UniProt Q8N5J4 1-248); conditions: protein: recombinant; tags: N-terminal GST; dsDNA, one strand shown
T7 sequence: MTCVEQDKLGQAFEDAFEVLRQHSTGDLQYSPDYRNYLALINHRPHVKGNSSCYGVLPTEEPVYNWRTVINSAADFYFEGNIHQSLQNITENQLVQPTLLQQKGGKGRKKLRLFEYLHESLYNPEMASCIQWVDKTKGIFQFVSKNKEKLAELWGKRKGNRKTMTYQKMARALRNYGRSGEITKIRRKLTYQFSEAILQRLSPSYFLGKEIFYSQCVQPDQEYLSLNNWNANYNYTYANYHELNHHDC
Procedure, shortened: as §1

ELF4 = ELF4 (Homo sapiens, UniProt Q99607 1-663); conditions: protein: recombinant; tags: N-terminal GST; dsDNA, one strand shown
Sequence of ELF4 (Q99607 whole entry): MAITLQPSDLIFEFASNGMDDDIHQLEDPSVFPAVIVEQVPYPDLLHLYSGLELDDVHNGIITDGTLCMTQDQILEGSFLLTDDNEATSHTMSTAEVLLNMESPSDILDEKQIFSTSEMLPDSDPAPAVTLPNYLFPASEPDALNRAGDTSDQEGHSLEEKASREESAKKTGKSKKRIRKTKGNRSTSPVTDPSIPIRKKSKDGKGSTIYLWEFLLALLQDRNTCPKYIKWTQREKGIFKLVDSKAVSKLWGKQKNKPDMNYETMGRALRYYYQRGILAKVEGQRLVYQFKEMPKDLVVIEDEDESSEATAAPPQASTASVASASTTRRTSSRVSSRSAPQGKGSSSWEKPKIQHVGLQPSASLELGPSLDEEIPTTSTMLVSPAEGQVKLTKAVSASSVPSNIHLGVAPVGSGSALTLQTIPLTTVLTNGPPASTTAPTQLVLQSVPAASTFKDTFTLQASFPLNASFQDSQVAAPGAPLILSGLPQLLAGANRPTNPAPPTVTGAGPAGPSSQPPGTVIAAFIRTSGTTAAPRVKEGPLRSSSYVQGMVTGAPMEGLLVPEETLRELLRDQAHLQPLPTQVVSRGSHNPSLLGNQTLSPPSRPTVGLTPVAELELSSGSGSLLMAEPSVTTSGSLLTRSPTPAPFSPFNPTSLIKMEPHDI
Procedure, shortened: as §1

ELK4 = target: T8, ELK4 (Homo sapiens, UniProt P28324-2 1-405); conditions: protein: recombinant; tags: N-terminal GST; dsDNA, one strand shown
T8 sequence: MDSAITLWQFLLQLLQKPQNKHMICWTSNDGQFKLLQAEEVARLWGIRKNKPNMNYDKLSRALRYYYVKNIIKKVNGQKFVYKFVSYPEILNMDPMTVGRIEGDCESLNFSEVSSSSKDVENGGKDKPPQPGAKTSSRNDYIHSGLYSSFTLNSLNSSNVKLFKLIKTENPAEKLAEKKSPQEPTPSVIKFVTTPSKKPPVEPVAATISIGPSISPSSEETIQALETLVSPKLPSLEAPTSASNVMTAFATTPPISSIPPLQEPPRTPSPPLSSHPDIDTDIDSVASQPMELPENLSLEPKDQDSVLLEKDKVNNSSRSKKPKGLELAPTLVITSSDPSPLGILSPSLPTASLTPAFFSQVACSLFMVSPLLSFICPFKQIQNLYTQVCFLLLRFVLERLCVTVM
Procedure, shortened: as §1

CRX = CRX (Homo sapiens, UniProt O43186 1-299); conditions: protein: recombinant; tags: N-terminal GST; dsDNA, one strand shown
Sequence of CRX (O43186 whole entry): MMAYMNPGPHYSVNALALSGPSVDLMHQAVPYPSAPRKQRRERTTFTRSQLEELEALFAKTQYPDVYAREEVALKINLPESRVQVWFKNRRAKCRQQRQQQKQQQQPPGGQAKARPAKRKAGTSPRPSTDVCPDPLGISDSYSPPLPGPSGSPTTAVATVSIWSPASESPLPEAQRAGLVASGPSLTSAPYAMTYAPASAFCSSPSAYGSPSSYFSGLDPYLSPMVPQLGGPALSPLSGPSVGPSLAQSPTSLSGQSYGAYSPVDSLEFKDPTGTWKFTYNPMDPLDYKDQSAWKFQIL
Procedure, shortened: as §1

ETV1 = ETV1 (Homo sapiens, UniProt P50549 1-477); conditions: protein: recombinant; tags: N-terminal GST; dsDNA, one strand shown
Sequence of ETV1 (P50549 whole entry): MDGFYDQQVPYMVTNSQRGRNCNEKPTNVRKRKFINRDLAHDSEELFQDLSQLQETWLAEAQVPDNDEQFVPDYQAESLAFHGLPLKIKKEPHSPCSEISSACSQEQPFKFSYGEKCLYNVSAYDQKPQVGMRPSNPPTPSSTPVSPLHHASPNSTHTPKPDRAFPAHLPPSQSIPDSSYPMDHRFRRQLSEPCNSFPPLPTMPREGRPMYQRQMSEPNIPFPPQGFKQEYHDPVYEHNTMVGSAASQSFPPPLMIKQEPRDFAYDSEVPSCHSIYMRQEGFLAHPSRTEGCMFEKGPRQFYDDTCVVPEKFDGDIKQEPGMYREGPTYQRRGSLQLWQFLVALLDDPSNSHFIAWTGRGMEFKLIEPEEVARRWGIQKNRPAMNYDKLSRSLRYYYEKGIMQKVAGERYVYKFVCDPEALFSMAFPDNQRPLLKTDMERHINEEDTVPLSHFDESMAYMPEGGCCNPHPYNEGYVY
Procedure, shortened: as §1

Sequence: TGATCG
- binding signal (FLI1): 1 fold enrichment (6-mer frequency, TF over GST control)
- binding signal (ELK1): 1 fold enrichment (6-mer frequency, TF over GST control)
- binding signal (GABPA): 1.03 fold enrichment (6-mer frequency, TF over GST control)
- binding signal (ELF1): 1.03 fold enrichment (6-mer frequency, TF over GST control)
- binding signal (EHF): 1.13 fold enrichment (6-mer frequency, TF over GST control)
- binding signal (SPI1): 1.03 fold enrichment (6-mer frequency, TF over GST control)
- binding signal (SPIB): 1.12 fold enrichment (6-mer frequency, TF over GST control)
- binding signal (ELK3): 1.17 fold enrichment (6-mer frequency, TF over GST control)
- binding signal (FEV): 1.01 fold enrichment (6-mer frequency, TF over GST control)
- binding signal (ETV5): 1.03 fold enrichment (6-mer frequency, TF over GST control)
- binding signal (HSF1): 1.18 fold enrichment (6-mer frequency, TF over GST control)
- binding signal (SPIC): 1.11 fold enrichment (6-mer frequency, TF over GST control)
- binding signal (ELF4): 1.05 fold enrichment (6-mer frequency, TF over GST control)
- binding signal (ELK4): 1.13 fold enrichment (6-mer frequency, TF over GST control)
- binding signal (CRX): 1.21 fold enrichment (6-mer frequency, TF over GST control)
- binding signal (ETV1): 1.09 fold enrichment (6-mer frequency, TF over GST control)
